Data on eight compounds can be found in PubChem BioAssay (NCATS).

Where “and” joins values, the source holds several entries; their conditions need not be identical. Equal entries are not always repeated. Inconclusive results are not listed. Calls of active or inactive are those of the source. Unless noted, calls come from the whole dose curve; as a rule, active = well fitted curve in the direction sought with a large enough effect; inconclusive = small, poorly fitted or top-dose-only effect, or another doubt; inactive = no such curve, though single readings can be large; an effect the other way counts as inactive or inconclusive.

The nature of assay [1]: Validation of Assay for Modulators of Lamin A Splicing (AID 1459; active = well fitted curve in the direction sought with a large enough effect in the signal ratio; the % refers to the signal ratio;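 note: cells exposed to compound for two days before reading; 0% is about no effect; ratio rise marks activators and ratio drop marks inhibitors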). The procedure, abridged: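 S3 HeLa cells stably expressing a lamin A-EGFP splicing minigene and DsRed2 were seeded at 600 cells/well in Opti-MEM with 2% FBS, pin-dosed, and incubated 48 hrs at 37 °C, 5% CO2. Laser-scanning cytometry (488 nm) gave GFP/RFP total intensity ratio.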
A short description of assay [2]: qHTS Assay for Lipid Storage Modulators (AID 1519; calls by dose curve; for activity change, negative = inhibition: % is set by controls: 0 for no effect and ±100 for the full control effect). To be noted: Drosophila S3 cells, BODIPY lipid droplet/cell ratio, laser cytometry, cells loaded with oleic acid; for activity change, negative = inhibition: at 57.5 µM (top of the series). The procedure, abridged: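 Cells seeded at 5,000 per well were treated with compounds over a concentration series and loaded with oleic acid (400 uM, as added). Lipid droplet fluorescence (488 nm excitation, 500-530 nm channel) was read by laser-scanning cytometry and normalized to 20 uM Triacsin C.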

In assay [3] the target is DNA repair nuclease/redox regulator APEX1 (Homo sapiens) (UniProt P27695). In words: qHTS Validation Assay for Inhibitors of the Human Apurinic/apyrimidinic Endonuclease 1 (APE1) (AID 1705; note: potency is the fitted concentration of half-maximal effect;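 for activity change, negative = inhibition: TAMRA fluorescence gain over two minutes as APE1 cuts a quenched THF abasic duplex; % is set by controls: 0 for no effect and ±100 for the full control effect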). The procedure, abridged: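 Human APE1 was preincubated with compound for 15 min at room temperature, then 50 nM (final) THF-abasic double-stranded DNA substrate bearing 5'-TAMRA and 3'-BHQ-2 was added. Incision-driven fluorescence rise (ex 525/em 598 nm) was read kinetically.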

Assay [4] in a line: Counterscreen for APE1 Inhibitors: Fluorescent Dye Displacement Validation Assay (AID 1707).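 For activity change, negative = inhibition: plate controls were ThO with dsDNA and no compound for no effect and ThO without dsDNA for full effect.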 Note: potency is the fitted concentration of half-maximal effect. The method, boiled down:
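Assay buffer: Tris-HCl pH7.5 with 50mM NaCl, 2 mM MgCl2, 0.01% Tween-20. Dye 250 nM, duplex 50 nM final. Readout: decrease in ThO endpoint fluorescence, 480 nm excitation, 540 nm emission.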

The nature of assay [5]: qHTS for differential inhibitors of proliferation of Plasmodium falciparum line GB4 (AID 1816).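 Note: parasite growth measured after 72 h incubation; 0% = vehicle DMSO and -100% = reference inhibitor.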 To be noted: Potency: Plasmodium falciparum GB4 proliferation inhibition.
Assay [6] in a line: qHTS for differential inhibitors of proliferation of Plasmodium falciparum line 3D7 (AID 1876).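 Note: parasite growth measured after three days of culture; 0% = vehicle wells and -100% = reference inhibitor wells.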
Assay [7] is described as follows: qHTS for differential inhibitors of proliferation of Plasmodium falciparum line D10 (AID 1877).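 Note: parasites grown with compound for 72 h before DNA staining; plate controls were vehicle wells for no effect and reference inhibitor wells for full effect.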
The nature of assay [8]: qHTS for differential inhibitors of proliferation of Plasmodium falciparum line HB3 (AID 1886).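 Note: parasites grown with compound for 72 h before SYBR Green readout; plate controls were vehicle for no effect and reference inhibitor for full effect.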 To be noted: Potency: Plasmodium falciparum HB3 proliferation inhibition.
The target of assay [9] is ATP-dependent DNA helicase Q1 (Homo sapiens) (UniProt P46063). In words: qHTS Validation Assay for Inhibitors of RecQ-Like Dna Helicase 1 (RECQ1) (AID 2353).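 For activity change, negative = inhibition: plate controls were DMSO vehicle for no effect and enzyme-free control for full effect.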 Note: potency is the fitted concentration of half-maximal effect. The procedure, abridged:
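50 nM RECQ1T1 preincubated 15 min with compound in Tris pH 8.0 buffer with MgCl2, DTT, Tween-20 and 2.5 ug/ml poly(dI-dC); started with 200 nM TAMRA/BHQ-2 forked duplex and 2 mM ATP. Unwinding read as fluorescence (525/598 nm), two reads 2 h apart.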

The nature of assay [10]: Validation screen for small molecules that induce DNA re-replication in MCF 10A normal breast cells (AID 463097). Note: 0% is about no effect; nearly all actives have a fitted effect of over 60% in size. The procedure, abridged: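 Readout: Hoechst nuclear fluorescence intensity, 405 ex / 500-530 em, by scanning plate imager; re-replication scored as increase in nuclei with elevated DNA content. Cells exposed to compound 48 hr, 37 C, 5% CO2 beforehand.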
Assay [11] can be described thus: Quantitative high throughput screen for delayed death inhibitors of the malarial parasite plastid, 96 hour incubation (AID 488745). Note: % is set by controls: 0 for no effect and ±100 for the full control effect; nearly all actives have a fitted effect of over 70% in size. The procedure, abridged: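 P. falciparum carrying an integrated firefly luciferase reporter, grown in erythrocytes (2% hematocrit, 0.1% parasitemia final) in RPMI 1640/0.5% Albumax, was exposed to compound for 96 h (two generations) at 37 C, 5% CO2. Luminescence decrease indicated growth inhibition.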

A short description of assay [12]: Quantitative high throughput screen for delayed death inhibitors of the malarial parasite plastid, 48 hour incubation (AID 488752). Note: % is set by controls: 0 for no effect and ±100 for the full control effect; nearly all actives have a fitted effect of over 65% in size. The procedure, abridged:
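Erythrocytes infected with P. falciparum carrying an integrated firefly luciferase reporter (2% hematocrit, 0.1% parasitemia final) were exposed to compounds in RPMI 1640/0.5% Albumax for 48 h at 37 C, 5% CO2. Growth inhibition was scored as reduced luminescence.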

For assay [13], the target named is Transient receptor potential cation channel subfamily V member 1 (Homo sapiens) (UniProt Q8NER1). In words: HTS Assay for Compounds that Act as Enhancers of the Vanilloid Receptor 1 (AID 488979). Note: 0% is about no effect. The procedure, abridged:
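Calcium influx kinetics via Fluo-8 (480/520 nm) in TRPV1-expressing cells, 2000/well cultured overnight at 35.5C. Compound-alone read 3 min (agonist phase), followed by EC20 capsaicin challenge for 2 min (enhancer phase).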

In assay [14] the target is Thyrotropin receptor (Homo sapiens) (UniProt P16473). In words: qHTS Assay for Antagonists of the Thyroid Stimulating Hormone Receptor (AID 488980). Note: 0% is about no effect. The procedure, abridged: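 HEK293 cells transfected with human TSHR, suspended in HEPES-buffered HBSS with 70 uM RO 20-1724, were treated with compounds plus TSH at EC80 (4 nM final). cAMP was measured by competitive HTRF (cryptate anti-cAMP antibody, cAMP-d2 acceptor).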

Assay [15] concerns the target Thyrotropin-releasing hormone receptor (Homo sapiens) (UniProt P34981). Briefly: qHTS for Small Molecule Agonists and Allosteric Enhancers of Human TRH Receptor: Validation Screen for Agonists (AID 493127;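 active = calcium activation more than 3 SD above the typical response in the agonist read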;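 note: intracellular calcium rise by fluo-8 fluorescence before TRH EC20 addition; 0% is about no effect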). To be noted: TRH receptor agonist cell assay; at 2 µM; stronger effect = higher value. The procedure, abridged: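 TRHR-expressing cells were plated overnight in serum-containing medium, then loaded with fluo-8 calcium dye at room temperature for 30 min–1.5 h. After a 10 s baseline, compound was pin-transferred and calcium fluorescence (ex 480/em 530) read kinetically for agonist response.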

Assay [16] addresses Galactokinase (Homo sapiens) (UniProt P51570). In words: qHTS Validation Assay for Inhibitors of Human Galactokinase (GALK) (AID 493189). Note: 0% is about no effect. The method, boiled down:
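GALK (5 nM) with 35 uM ATP and 100 uM galactose in HEPES pH8.0, MgCl2, NaCl, DTT, BSA; 1 h at room temperature. Residual ATP read by Kinase-Glo Plus luminescence after 10 min.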

Assay [17] can be described thus: Validation screen for small molecules that induce DNA re-replication in SW480 colon adenocarcinoma cells (AID 504364). Note: 0% is about no effect. The procedure, abridged: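 SW480 cells seeded at 250 per well were exposed to compound or DMSO for 48 hr at 37 C, 5% CO2, then stained with Hoechst for 40 min. DNA content per nucleus was imaged (405 nm ex, 500-530 nm em).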
Assay [18] addresses Glutathione peroxidase 1 (Homo sapiens) (UniProt P07203). Briefly: Primary qHTS Assay for Inhibitors of Recombinant Selenoprotein Glutathione Peroxidase 1 (GPX1) (AID 1845191). Note: nearly all actives have a fitted effect of over 65% in size. The procedure, abridged:
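10 nM GPX1 + cpd, 30 min RT; start w/ 1 mM GSH, 0.5 mM cumene hydroperoxide, 0.5 mM NADPH, 100 nM GR, 0.01% BSA; buffer 50 mM Tris-HCl pH 7.5, 2 mM EDTA, 150 mM NaCl; Fl 340/450, 0 & 15 min.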

Assay [19] can be described thus: qHTS drug screen for cell cycle checkpoint inhibitors in PARPi-resistant BRCA-mutant ovarian cancer cell lines. (AID 1963452; calls by dose curve; note: potency is the fitted concentration of half-maximal effect). To be noted: PEO1/OlaR viability, CellTiter-Glo luminescence, 96 h; for Z-AUC: stronger effect = lower value. The procedure, abridged:
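PEO1, PEO4 and PEO1/OlaR ovarian cancer cells, 600 per well, exposed 96 h at 37C to a dilution series. Viability read by CellTiter-Glo luminescence, normalized to DMSO and empty wells; activity summarized as Z-AUC.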

The nature of assay [20]: qHTS assay to identify inhibitors of the type 1 interferon - major histocompatibility complex class I in skeletal muscle: Counter screen cell viability and HiBit confirmation (AID 1347412). Note: potency is the fitted concentration of half-maximal effect; nearly all actives have a fitted effect of over 60% in size. To be noted: iHSKM muscle cells + IFN-b, HiBiT or CellTiter-Glo, 24 h. The method, boiled down:
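HLA-B*08:01–HiBiT knock-in immortalized human myoblasts (C25cl48) stimulated with 4.0 ng/ml human IFN-beta and dosed with compound in a 12-point 1:3 titration (top final 46 uM). After 24 hrs at 37 C, HiBiT lytic luminescence or CellTiter Glo ATP read out.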

Where [21] appears, read: measured here: cell count channel max response.
Setting [22] is: measured here: lipid channel max response.
[23] abbreviates: measured here: PEO1 parental Z-AUC.

Sequence of Thyrotropin-releasing hormone receptor (Homo sapiens) (P34981 whole entry, looked up): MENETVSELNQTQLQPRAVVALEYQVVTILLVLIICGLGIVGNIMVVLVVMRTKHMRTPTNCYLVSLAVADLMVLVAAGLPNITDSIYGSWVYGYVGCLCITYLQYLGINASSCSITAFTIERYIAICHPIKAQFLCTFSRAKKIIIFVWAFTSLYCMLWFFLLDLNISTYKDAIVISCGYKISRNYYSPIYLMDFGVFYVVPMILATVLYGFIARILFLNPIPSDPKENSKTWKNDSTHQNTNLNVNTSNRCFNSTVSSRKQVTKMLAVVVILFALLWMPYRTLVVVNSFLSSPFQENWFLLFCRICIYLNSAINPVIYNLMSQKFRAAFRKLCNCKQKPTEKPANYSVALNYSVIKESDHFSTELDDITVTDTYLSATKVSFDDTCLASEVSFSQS
Sequence of Galactokinase (Homo sapiens) (P51570 whole entry, looked up): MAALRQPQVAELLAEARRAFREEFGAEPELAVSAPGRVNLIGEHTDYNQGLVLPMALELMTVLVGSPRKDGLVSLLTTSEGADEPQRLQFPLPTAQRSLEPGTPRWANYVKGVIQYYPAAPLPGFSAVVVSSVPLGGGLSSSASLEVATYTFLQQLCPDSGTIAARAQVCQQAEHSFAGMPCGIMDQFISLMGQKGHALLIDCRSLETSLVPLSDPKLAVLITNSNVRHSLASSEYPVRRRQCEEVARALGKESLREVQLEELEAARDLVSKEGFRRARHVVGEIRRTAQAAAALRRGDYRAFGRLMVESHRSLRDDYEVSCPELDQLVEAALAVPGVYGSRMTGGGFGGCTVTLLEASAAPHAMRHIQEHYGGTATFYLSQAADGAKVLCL
Sequence of ATP-dependent DNA helicase Q1 (Homo sapiens) (P46063 whole entry, looked up): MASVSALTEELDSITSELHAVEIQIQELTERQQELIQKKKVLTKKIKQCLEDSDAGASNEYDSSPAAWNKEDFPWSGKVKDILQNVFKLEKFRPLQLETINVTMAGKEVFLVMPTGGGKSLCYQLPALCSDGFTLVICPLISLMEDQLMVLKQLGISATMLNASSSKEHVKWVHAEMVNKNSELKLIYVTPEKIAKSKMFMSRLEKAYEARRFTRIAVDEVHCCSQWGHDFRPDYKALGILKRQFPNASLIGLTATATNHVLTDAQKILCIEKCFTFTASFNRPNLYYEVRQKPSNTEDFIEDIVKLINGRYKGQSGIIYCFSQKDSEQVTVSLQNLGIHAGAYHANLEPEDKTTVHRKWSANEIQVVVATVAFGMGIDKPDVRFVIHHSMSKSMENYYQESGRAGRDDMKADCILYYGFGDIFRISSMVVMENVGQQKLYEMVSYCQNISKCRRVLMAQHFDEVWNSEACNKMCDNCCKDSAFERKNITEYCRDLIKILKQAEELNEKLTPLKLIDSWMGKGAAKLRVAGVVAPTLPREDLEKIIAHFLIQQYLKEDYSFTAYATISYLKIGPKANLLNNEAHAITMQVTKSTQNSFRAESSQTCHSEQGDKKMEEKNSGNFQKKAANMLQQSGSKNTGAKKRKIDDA
Sequence of Glutathione peroxidase 1 (Homo sapiens) (P07203 whole entry, looked up): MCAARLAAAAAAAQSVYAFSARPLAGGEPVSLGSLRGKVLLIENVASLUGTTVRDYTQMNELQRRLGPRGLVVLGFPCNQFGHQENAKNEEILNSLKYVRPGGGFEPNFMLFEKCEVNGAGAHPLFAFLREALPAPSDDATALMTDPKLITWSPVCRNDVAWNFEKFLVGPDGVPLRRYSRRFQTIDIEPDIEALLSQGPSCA
Sequence of Transient receptor potential cation channel subfamily V member 1 (Homo sapiens) (Q8NER1 whole entry, looked up): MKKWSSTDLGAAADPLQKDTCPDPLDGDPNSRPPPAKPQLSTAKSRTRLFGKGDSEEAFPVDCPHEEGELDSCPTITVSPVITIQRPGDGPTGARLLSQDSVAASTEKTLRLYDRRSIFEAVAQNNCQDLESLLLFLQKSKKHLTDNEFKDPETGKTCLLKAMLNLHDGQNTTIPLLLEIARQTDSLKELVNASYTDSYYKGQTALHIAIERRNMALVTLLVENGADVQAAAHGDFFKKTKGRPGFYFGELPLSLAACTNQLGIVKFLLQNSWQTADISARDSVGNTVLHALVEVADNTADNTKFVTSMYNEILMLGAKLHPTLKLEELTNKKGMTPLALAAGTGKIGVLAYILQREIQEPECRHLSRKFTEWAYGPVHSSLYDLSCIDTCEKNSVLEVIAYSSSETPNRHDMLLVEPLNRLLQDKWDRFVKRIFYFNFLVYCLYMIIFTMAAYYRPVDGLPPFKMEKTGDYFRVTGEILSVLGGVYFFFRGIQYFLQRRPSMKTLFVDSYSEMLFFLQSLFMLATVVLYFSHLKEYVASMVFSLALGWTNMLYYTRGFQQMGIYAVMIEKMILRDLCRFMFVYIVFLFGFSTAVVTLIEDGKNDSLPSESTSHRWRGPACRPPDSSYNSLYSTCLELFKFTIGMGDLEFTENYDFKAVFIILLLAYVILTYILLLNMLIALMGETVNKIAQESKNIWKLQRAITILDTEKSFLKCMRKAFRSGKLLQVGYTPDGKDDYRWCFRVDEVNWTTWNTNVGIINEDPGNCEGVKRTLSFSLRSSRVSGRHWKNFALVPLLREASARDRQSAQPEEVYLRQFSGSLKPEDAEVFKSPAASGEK
Sequence of DNA repair nuclease/redox regulator APEX1 (Homo sapiens) (P27695 whole entry, looked up): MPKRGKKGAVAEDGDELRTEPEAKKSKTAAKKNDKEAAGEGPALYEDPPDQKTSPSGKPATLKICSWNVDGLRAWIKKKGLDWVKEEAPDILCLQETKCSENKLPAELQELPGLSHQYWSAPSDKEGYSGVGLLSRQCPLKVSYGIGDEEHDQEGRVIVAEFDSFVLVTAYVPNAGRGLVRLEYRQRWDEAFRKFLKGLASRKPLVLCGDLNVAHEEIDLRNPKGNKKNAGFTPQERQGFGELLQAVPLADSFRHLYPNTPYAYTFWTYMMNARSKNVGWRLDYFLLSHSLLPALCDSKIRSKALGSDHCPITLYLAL
Sequence of Thyrotropin receptor (Homo sapiens) (P16473 whole entry, looked up): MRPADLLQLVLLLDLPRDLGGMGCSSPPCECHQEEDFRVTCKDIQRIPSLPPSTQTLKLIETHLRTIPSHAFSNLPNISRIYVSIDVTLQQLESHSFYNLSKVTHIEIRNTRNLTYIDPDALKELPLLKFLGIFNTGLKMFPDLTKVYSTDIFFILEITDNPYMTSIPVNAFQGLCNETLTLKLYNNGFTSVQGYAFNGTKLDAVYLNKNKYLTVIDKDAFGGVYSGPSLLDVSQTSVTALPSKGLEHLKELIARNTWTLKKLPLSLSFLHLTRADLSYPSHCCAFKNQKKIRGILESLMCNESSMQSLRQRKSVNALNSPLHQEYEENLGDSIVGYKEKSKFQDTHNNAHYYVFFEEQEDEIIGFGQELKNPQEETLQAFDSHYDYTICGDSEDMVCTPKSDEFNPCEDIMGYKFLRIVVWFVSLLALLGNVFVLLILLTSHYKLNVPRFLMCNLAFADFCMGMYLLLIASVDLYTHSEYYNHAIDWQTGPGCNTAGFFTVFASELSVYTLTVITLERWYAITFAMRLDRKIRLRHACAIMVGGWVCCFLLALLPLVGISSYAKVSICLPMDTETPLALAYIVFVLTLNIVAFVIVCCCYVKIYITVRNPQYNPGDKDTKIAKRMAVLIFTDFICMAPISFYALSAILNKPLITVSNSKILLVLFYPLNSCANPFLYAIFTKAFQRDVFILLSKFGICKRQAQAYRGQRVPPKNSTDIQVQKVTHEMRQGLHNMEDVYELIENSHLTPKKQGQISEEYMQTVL

With `NCCNC(=O)c1ccc(Cl)cc1`, the outcome in assay [1], in assay [10], in [13], in [14], in assay [16] and in [17] was inactive. Besides, the activity change, negative = inhibition in assay [2] is -0.17% (inactive) and -0.521% (inactive). Besides, the max response in assay [2] (setting [21]) was 0.461% and 25.8%; in assay [2] (setting [22]), 1.39% and 22.5%. Moreover, the Potency result in assay [3], in [4], in assay [5], in assay [6], in assay [7] and in assay [8] was “inactive” in each case. The Potency entry in assay [9], in assay [11] and in assay [12] was “inactive” throughout. Moreover, the activation in [15] was 0.625% (inactive).
Turning to `CN1CCN(c2ccc3nc(-c4cc(C(C)(C)C)c(OCCCC(=O)NCCCN=[N+]=[N-])c(C(C)(C)C)c4)[nH]c3c2)CC1`, the Potency result in [18] is “inactive”. For the same compound, the Z-AUC is 0.842 (inactive) in assay [19], 0.24 in [19] (setting [23]) and 0.156 in assay [19] (measured here: PEO4 Z-AUC). Also, the Potency in assay [20] (Viability) was 24.9 µM (active).
As to `CN1C(=O)CCC1c1cccnc1` (stereo not drawn), the result in [1], in [10], in [13], in [14], in assay [16] and in assay [17] was inactive. The activity change, negative = inhibition in assay [2] was 10.8% (inactive). The values for the max response in assay [2] (setting [21]) and in [2] (setting [22]) were -1.85% and 10.6%, respectively. Moreover, the Potency entry in [3], in [4], in [5], in assay [7], in [8] and in assay [9] was “inactive” each time. In addition, the Potency entry in assay [12] is “inactive”. Further, in assay [15], the activation is 1.19% (inactive).
As for `O=c1cc(N2CCOCC2)oc2c(-c3ccc4c(c3)OCCO4)csc12`, the Potency entry in assay [18] is “inactive”. The Z-AUC in [19] is -0.839 (inactive); in assay [19] (setting [23]), -0.602; in [19] (measured here: PEO4 Z-AUC), -0.553. Further, in assay [20] (HiBiT), the Potency is 14 µM (active).
With `C[C@@H](Oc1ccc2[nH]nc(/C=C/c3cnn(CCO)c3)c2c1)c1c(Cl)cncc1Cl`, the Z-AUC was -1.01 (inactive) in assay [19], -0.521 in [19] (setting [23]) and -0.403 in [19] (measured here: PEO4 Z-AUC). The Potency in assay [20] (HiBiT) is 0.557 µM (active).
As for `CO[C@H]1/C=C\C=C(\C)C(=O)NC2=CC(=O)C(NCCN(C)C)=C(C[C@@H](C)C[C@H](OC)[C@H](O)[C@@H](C)/C=C(/C)[C@@H]1OC(N)=O)C2=O`, the Potency result in [18] is “inactive”. The Potency in assay [19] is 0.219 µM (active); in assay [20] (HiBiT) it was 0.0176 µM (active). Moreover, the Z-AUC in assay [19] (setting [23]) was -2.33; in [19] (measured here: PEO4 Z-AUC), -1.76.
Regarding `O=C(O)CC[C@H](NC(=O)c1ccccc1C(=O)O)C(=O)O`, the outcome in assay [1], in assay [10], in assay [13], in assay [14], in assay [16] and in assay [17] was inactive. Besides, in [2], the activity change, negative = inhibition is -0.627% (inactive). For the same compound, the max response in [2] (setting [21]) was 34.2%; in assay [2] (setting [22]) it was 31.2%. Moreover, the Potency entry in [3], in assay [4], in [5], in assay [6], in assay [7] and in assay [8] was “inactive” throughout. Also, the Potency entry in assay [9], in assay [11] and in [12] was “inactive” each time. In [15], the activation is 0.188% (inactive).
As to `N.N.N.N.N.N.N.N.N.N.N.N.N.N.O.O.[Cl-].[Cl-].[Cl-].[Cl-].[Cl-].[Cl-].[Ru].[Ru].[Ru]`, the outcome in [1], in [10], in assay [13], in [16] and in [17] was inactive. Moreover, the activity change, negative = inhibition in assay [2] was 3.46% (inactive). Moreover, the values for the max response in assay [2] (setting [21]) and in assay [2] (setting [22]) were 40.4% and 45.1%, respectively. Also, the Potency was 35.5 µM (active) in assay [3], 20 µM (active) in assay [4] and 4.47 µM (active) in assay [9]. Besides, the Potency result in [11] and in [12] was “inactive” each time. For the same compound, the activation in assay [15] was 1.06% (inactive).
